This passage reports outcome and AC50 results from PubChem BioAssay (EPA / NIEHS).

Structures are written as SMILES. Activity calls are given as the source filed them. How the source made its calls: active means hit-call score of the fitted dose curve at least 0.9, where 1 is the maximum; inactive means score below 0.9.

The nature of test [1]: APR_HepG2_P-H2AX_72hr: Apredica 72-hour HepG2 Assay for H2AX Phosphorylation (AID 2282916).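 Further: phospho-histone H2A.x immunostain intensity per cell marking DNA damage.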 To be noted: imaging, actives raise or lower the signal. A digest of the protocol:
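Following 72 hr treatment with 0.39–200 uM compound, HepG2 cells were formaldehyde-fixed, permeabilized and stained for phospho-H2A.x; signal was measured by high-content imaging and fitted bidirectionally against DMSO controls.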

Test [2] in a line: APR_HepG2_MitoMembPot_72hr: Apredica 72-hour HepG2 Assay for Mitochondrial Membrane Potential (AID 2282917). To be noted: imaging, actives raise or lower the signal. A digest of the protocol:
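Membrane potential read by MitoTracker Red CMXRos (250 nM, 30 min, pre-fixation) fluorescence imaging of HepG2 after 72 hr exposure. Ten concentrations, 0.39–200 uM, duplicate wells, 0.5% DMSO; fitted in both directions against DMSO baseline.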

Test [3] is described as follows: APR_HepG2_MitoticArrest_72hr: Apredica 72-hour HepG2 Assay for Mitotic Arrest (AID 2282918). The following applies: high-content imaging, actives raise or lower the signal. The gist of the method:
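Read-out is phospho-histone H3 immunofluorescence with Hoechst nuclear segmentation, imaged at 20x. Human HepG2 liver cells received ten concentrations (0.39–200 uM, final DMSO 0.5% v/v) for 72 hr before fixation. Gain or loss of signal was fitted relative to DMSO.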

A short description of test [4]: APR_HepG2_MicrotubuleCSK_72hr: Apredica 72-hour HepG2 Assay for Microtubule CSK Stabilty (AID 2282919). To be noted: HepG2 microtubule cytoskeleton, high-content imaging, actives raise or lower the signal. A digest of the protocol: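 Read-out is tubulin fluorescence intensity from high-content imaging of HepG2 cells, with nuclei identified by Hoechst 33342. Treatment lasts 72 h at 0.39–200 uM, and curves are fitted bidirectionally against the DMSO negative control.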

Test [5] in a line: APR_HepG2_StressKinase_72hr: Apredica 72-hour HepG2 Assay for Stress Kinase (AID 2282921). The following applies: HepG2 stress kinase (phospho-c-Jun) imaging, actives raise or lower the signal. A digest of the protocol: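 Fluorescence intensity of Cy3-tagged anti-phospho-c-Jun antibody, quantified per cell from Hoechst-defined nuclei across six images per well, served as the read-out following 72 h exposure (0.39–200 uM, 0.5% v/v DMSO).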

The nature of test [6]: APR_HepG2_StressKinase_24hr: Apredica 24-hour HepG2 Assay for Stress Kinase (AID 2282922). The following applies: HepG2 stress kinase (phospho-c-Jun) imaging, actives raise or lower the signal. A digest of the protocol:
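HepG2, 24 hr dosing, 0.39–200 uM in duplicate, 0.5% DMSO; formaldehyde fix (3.7%), 0.5% Triton X-100; anti-phospho-c-Jun + Cy3 secondary, Hoechst counterstain; ArrayScan imaging; bidirectional curve fit vs DMSO baseline.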

Test [7] can be described thus: APR_HepG2_MitoMass_72hr: Apredica 72-hour HepG2 Assay for Mitochondrial Mass (AID 2282924).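 Further: MitoTracker Red CMXRos stain intensity per cell imaged as mitochondrial mass.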 To be noted: high-content imaging, actives raise or lower the signal. The gist of the method:
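HepG2, 72 hr cmpd, 10 conc 0.39–200 uM in dup, DMSO 0.5% v/v. MitoTracker Red CMXRos 250 nM 30 min pre-fix; formaldehyde 3.7% fix 30 min RT. HCS imaging, gain/loss fit vs DMSO.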

Test [8] is described as follows: APR_HepG2_NuclearSize_72hr: Apredica 72-hour HepG2 Assay for Nuclear Size (AID 2282925). The following applies: high-content imaging, actives raise or lower the signal. A digest of the protocol:
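HepG2; cpd 0.39–200 uM, 10 conc, duplicate; 72 h; DMSO 0.5% v/v; fix 3.7% formaldehyde 30 min RT; Triton permeabilization; Hoechst 2 ug/mL; HCS imaging 20x; nuclear diameter; gain/loss fit vs DMSO.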

Test [9] is described as follows: ATG_CRE_CIS: Attagene CIS-FACTORIAL HepG2 Assay for human cAMP Responsive Element (CRE) binding protein 3 (AID 2282926). To be noted: HepG2 CRE cis-reporter, Attagene multiplexed mRNA; actives raise or lower the signal. The gist of the method:
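Human liver HepG2, transient MRTU transfection, 24 h compound exposure. Total RNA → oligo(dT) RT → PCR → 6-FAM primer extension → HpaI cut → CE. Activity called both directions vs DMSO.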

Test [10] deals with CCAAT/enhancer-binding protein beta (Homo sapiens) (UniProt P17676). Put plainly: ATG_C_EBP_CIS: Attagene CIS-FACTORIAL HepG2 Assay for human CCAAT/Enhancer Binding Protein (C/EBP) beta (AID 2282927). To be noted: HepG2 Attagene cis-factorial transcription factor reporter; actives raise or lower the signal. The gist of the method:
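Endogenous C/EBPb-driven reporter transcripts measured in transfected human HepG2 cells at 24 h via RT-PCR and capillary electrophoresis of labelled fragments. Activity fitted in both directions relative to DMSO baseline.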

Test [11] can be described thus: ATG_CMV_CIS: Attagene CIS-FACTORIAL HepG2 Assay for human CMV (Internal Marker) (AID 2282928).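 Further: endpoint acts as a background internal control marker rather than a target.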 The following applies: HepG2 CMV promoter reporter, transcription factor profiling; actives raise or lower the signal. A digest of the protocol: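 Endogenous transcription factor activity read in HepG2 via transfected cis-promoter reporter units. After 24 h dosing, reporter mRNA measured by RT-PCR/capillary electrophoresis; gain or loss of signal fit relative to DMSO.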

The nature of test [12]: ATG_DR4_LXR_CIS: Attagene CIS-FACTORIAL HepG2 Assay for human Liver X Receptor (LXR), DR4 submotif (AID 2282929). The following applies: HepG2 Attagene DR4 cis-reporter, mRNA transcription; actives raise or lower the signal. A digest of the protocol:
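HepG2, transient MRTU transfection, cis-element (DR4) promoter; 24 h compound exposure; total RNA → oligo(dT) RT → PCR → 6-FAM primer extension → HpaI cut → CE. Gain/loss vs DMSO, bidirectional fit.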

In test [13] the target is Aryl hydrocarbon receptor (Homo sapiens) (UniProt P35869). Nature of the test: ATG_Ahr_CIS: Attagene CIS-FACTORIAL HepG2 Assay for human Aryl Hydrocarbon Receptor (Ahr) (AID 2282930). To be noted: HepG2 AhR cis-factorial reporter transcription; actives raise or lower the signal. A digest of the protocol:
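Reporter mRNA levels, quantified by RT-PCR and fluorescent capillary electrophoresis, reflect endogenous AhR transcriptional activity in HepG2 cells carrying transfected cis-promoter reporter constructs. Readout at 24 h post-dose; gain or loss fitted against DMSO baseline.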

Test [14] can be described thus: ATG_AP_1_CIS: Attagene CIS-FACTORIAL HepG2 Assay for human Activator Protein 1 (AP-1) (AID 2282931). To be noted: HepG2 Attagene cis-factorial AP-1 reporter mRNA; actives raise or lower the signal. The gist of the method: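 Transient MRTU transfection of HepG2 → 24 h chemical treatment → RNA isolation, RT-PCR, 6-FAM labelling, HpaI digest → capillary electrophoresis. Fit: bidirectional, DMSO negative control.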

The nature of test [15]: ATG_AP_2_CIS: Attagene CIS-FACTORIAL HepG2 Assay for human Activator Protein 2 (AP-2) (AID 2282932). To be noted: HepG2 AP-2 cis-reporter, Attagene transcription factor profiling; actives raise or lower the signal. A digest of the protocol: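 Step one: transient transfection of HepG2 with reporter transcription units. Step two: 24 h chemical exposure. Step three: RNA extraction, RT-PCR, labelled fragment analysis by capillary electrophoresis; DMSO serves as baseline.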

In test [16] the target is Transcription factor E2F1 (Homo sapiens) (UniProt Q01094). Put plainly: ATG_E2F_CIS: Attagene CIS-FACTORIAL HepG2 Assay for human E2F Transcription Factor 1 (AID 2282935). The following applies: HepG2 Attagene cis-reporter, E2F reporter RNA transcripts; actives raise or lower the signal. The gist of the method: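 Total RNA from 24 h-treated, reporter-transfected HepG2 cells undergoes DNase I treatment, oligo(dT) reverse transcription, PCR and 6-FAM primer extension before capillary electrophoresis.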

Test [17] can be described thus: APR_HepG2_p53Act_72hr: Apredica 72-hour HepG2 Assay for p53 Activation (AID 2282923).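 Further: average cellular p53 protein immunofluorescence intensity in HepG2 cells.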 To be noted: high-content imaging, actives raise or lower the signal. The gist of the method: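 HepG2 monolayers receive test compounds in duplicate at ten concentrations (0.39 through 200 uM) for 72 hr. They are then formaldehyde-fixed, antibody-labelled for p53, Hoechst-stained and imaged, with activity fitted bidirectionally versus DMSO.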

Test [18] is described as follows: ATG_BRE_CIS: Attagene CIS-FACTORIAL HepG2 Assay for human Bone Morphogenetic Protein (BMP) Response Element (BRE) (AID 2282933). To be noted: HepG2 BMP response element reporter, Attagene transcription factor profiling; actives raise or lower the signal. The gist of the method:
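Endogenous transcription factor activity at a BMP response element was monitored in transfected HepG2 cells 24 h after dosing. Fluorescent RT-PCR products were resolved by capillary electrophoresis, and activity was fitted in both directions versus DMSO.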

The target in test [19] is Retinoic acid receptor alpha (Homo sapiens) (UniProt P10276). Nature of the test: ATG_DR5_RAR_CIS: Attagene CIS-FACTORIAL HepG2 Assay for human Retinoic Acid Receptor Alpha (RARE), DR5 submotif (AID 2282934).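 On AC50: reporter responds to endogenous RAR alpha beta and gamma in HepG2 not RARA alone.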 To be noted: HepG2 Attagene cis-factorial RARE DR5 reporter, mRNA; actives raise or lower the signal. The gist of the method:
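Reporter transcripts from a DR5-regulated unit, measured via RT-PCR plus capillary electrophoresis, reflect endogenous RAR activity in transiently transfected human HepG2 liver cells. Exposure lasted 24 h; gain or loss of signal scored against DMSO.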

Chain of Aryl hydrocarbon receptor (Homo sapiens) (P35869 whole entry, looked up): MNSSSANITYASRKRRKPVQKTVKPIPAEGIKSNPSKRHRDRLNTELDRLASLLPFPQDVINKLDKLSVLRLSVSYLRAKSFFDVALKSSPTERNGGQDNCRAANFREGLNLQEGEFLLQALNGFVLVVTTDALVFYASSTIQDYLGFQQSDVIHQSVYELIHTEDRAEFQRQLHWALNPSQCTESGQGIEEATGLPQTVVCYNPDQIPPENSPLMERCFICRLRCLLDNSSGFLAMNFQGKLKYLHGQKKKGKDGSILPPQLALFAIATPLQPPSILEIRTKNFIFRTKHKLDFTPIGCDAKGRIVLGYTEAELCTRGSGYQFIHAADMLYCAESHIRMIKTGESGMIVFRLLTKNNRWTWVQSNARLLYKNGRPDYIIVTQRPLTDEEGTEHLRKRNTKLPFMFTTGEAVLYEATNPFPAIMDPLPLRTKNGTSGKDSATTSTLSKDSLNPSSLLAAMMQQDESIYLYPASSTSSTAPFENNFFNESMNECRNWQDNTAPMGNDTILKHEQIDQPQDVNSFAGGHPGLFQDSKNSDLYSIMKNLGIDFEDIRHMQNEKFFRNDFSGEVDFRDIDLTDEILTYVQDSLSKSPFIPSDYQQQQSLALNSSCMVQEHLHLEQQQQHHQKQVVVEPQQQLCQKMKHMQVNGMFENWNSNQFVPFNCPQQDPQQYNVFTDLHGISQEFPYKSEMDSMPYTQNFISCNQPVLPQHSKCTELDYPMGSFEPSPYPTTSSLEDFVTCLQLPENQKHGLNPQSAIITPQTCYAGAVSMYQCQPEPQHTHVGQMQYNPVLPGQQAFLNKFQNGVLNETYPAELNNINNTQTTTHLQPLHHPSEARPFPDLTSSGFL
Chain of Transcription factor E2F1 (Homo sapiens) (Q01094 whole entry, looked up): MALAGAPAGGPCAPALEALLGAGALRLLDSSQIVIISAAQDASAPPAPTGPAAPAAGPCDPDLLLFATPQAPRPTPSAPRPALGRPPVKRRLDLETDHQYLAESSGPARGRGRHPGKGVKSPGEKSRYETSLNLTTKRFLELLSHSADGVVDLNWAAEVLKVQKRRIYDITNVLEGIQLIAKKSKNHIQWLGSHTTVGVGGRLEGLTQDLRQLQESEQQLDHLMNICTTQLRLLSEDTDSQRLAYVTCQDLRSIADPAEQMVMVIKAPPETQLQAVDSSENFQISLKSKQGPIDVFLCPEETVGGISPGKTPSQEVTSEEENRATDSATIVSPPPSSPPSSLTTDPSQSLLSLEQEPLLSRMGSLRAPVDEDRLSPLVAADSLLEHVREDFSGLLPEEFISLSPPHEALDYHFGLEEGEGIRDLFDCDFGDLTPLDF
Chain of Retinoic acid receptor alpha (Homo sapiens) (P10276 whole entry, looked up): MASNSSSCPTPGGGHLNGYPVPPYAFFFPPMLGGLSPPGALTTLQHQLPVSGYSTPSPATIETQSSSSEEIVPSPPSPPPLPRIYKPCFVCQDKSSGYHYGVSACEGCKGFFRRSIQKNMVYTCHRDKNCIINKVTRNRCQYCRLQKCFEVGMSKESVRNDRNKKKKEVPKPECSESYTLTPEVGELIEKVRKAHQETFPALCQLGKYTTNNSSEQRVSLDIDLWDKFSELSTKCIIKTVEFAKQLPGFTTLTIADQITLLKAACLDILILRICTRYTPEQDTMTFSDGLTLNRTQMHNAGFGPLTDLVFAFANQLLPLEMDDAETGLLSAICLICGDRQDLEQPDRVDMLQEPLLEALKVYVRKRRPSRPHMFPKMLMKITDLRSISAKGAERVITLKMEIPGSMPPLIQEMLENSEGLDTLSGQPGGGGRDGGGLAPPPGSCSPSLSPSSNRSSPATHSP
Chain of CCAAT/enhancer-binding protein beta (Homo sapiens) (P17676 whole entry, looked up, the tested form may be a part): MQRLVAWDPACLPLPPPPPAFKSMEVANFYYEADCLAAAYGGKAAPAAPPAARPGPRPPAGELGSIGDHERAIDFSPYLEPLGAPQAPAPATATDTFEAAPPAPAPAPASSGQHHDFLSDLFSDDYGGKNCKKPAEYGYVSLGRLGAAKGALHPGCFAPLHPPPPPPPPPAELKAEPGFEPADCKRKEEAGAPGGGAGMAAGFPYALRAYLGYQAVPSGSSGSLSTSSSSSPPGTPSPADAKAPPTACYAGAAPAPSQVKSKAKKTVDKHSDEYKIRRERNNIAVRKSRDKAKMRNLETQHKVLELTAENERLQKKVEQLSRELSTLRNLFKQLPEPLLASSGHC

Take `CCSC(=O)N(CC)C1CCCCC1`: the result in test [1], in test [2], in test [3], in [4], in test [5] and in test [6] was inactive. Further, the molecule was classed as inactive in test [7], in [8], in test [9], in test [10], in [11] and in [12]. The call in [13], in test [14], in [15] and in test [16] was inactive.

As to `CCCCCCCCOC(=O)c1ccccc1C(=O)OCCCCCCCC`, the call in test [1], in [2], in test [3], in test [4], in test [5] and in [6] was inactive. The molecule was classed as inactive in test [17], in test [7], in [8], in test [9], in test [10] and in [11]. The result in test [12], in [13], in test [14], in test [15], in [18] and in [19] was inactive. Also, the outcome in test [16] was inactive.

What is called AC50 is the midpoint of the concentration-response curve, whichever way the signal moves. Regarding `CC#Cc1cc(C)nc(Nc2ccccc2)n1`, the result in test [1], in test [2], in test [3], in test [4], in test [5] and in test [6] was inactive. Also, the result in test [7], in test [8], in test [9], in [10], in test [11] and in test [14] was inactive. The call in [15], in test [18], in test [19] and in test [16] was inactive. Also, the AC50 in test [17] was 103 µM (active); in test [12], 75 µM (active); in test [13], 23 µM (active).

`ClC1=C(Cl)[C@]2(Cl)[C@@H]3[C@H]4C[C@H]([C@@H]5O[C@H]45)[C@@H]3[C@@]1(Cl)C2(Cl)Cl`: the call in test [1], in test [2], in test [3], in [4], in test [5] and in [6] was inactive. Also, the molecule was classed as inactive in [17], in [7], in test [8], in test [9], in [10] and in test [11]. Besides, the call in test [13], in [14], in test [15] and in [16] was inactive. The figures for the AC50 in test [12] and in test [19] were 5.08 µM (active) and 1.14 µM (active), respectively.

Regarding `CCC(C)c1cc([N+](=O)[O-])cc([N+](=O)[O-])c1O` (stereo not drawn), the AC50 in test [1] is 69.7 µM (active); in test [2], 111 µM (active); in test [7], 72.3 µM (active); in test [9], 14 µM (active); in test [10], 12.5 µM (active); in [11] it was 19.6 µM (active). The AC50 in test [14] is 10.6 µM (active); in test [19] it was 13.2 µM (active). For the same molecule, the outcome in [3], in [4], in [5], in test [6], in test [17] and in test [8] was inactive. Further, the result in test [12], in test [13], in test [15] and in test [16] was inactive.

`ClC1=C(Cl)[C@]2(Cl)[C@@H]3[C@@H](Cl)[C@H]4O[C@H]4[C@@H]3C1(Cl)C2(Cl)Cl`: the half-maximal activity concentration (AC50) in test [1] is 48.2 µM (active); in test [3], 51.6 µM (active); in test [17], 54.5 µM (active); in test [11], 33.7 µM (active); in test [12], 8.22 µM (active); in [14], 35.9 µM (active). For the same molecule, the AC50 in test [19] was 3.4 µM (active). For the same molecule, the outcome in test [2], in test [4], in test [5], in [6], in [7] and in test [8] was inactive. Further, the molecule was called inactive in [9], in test [10], in test [13], in test [15] and in test [16].
